Measured values reported in PubChem BioAssay (NCI).
About 83,000 compounds went through this panel and 20% of them were active in at least one assay; those are over-represented in the sample as a whole.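 Values shown are percent growth following 48 h exposure of cells in 96-well plates to a single concentration of compound; below 10 was considered active.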 Calls of active or inactive are those of the source.

System: NCI-H460 lung
Assay: NCI-60 one-dose screen, 48 h (100 = growth as untreated, 0 = no growth, -100 = all killed)
Details: 10 µM unless noted

SMILES | growth
CC(=O)OC[C@]12CC[C@@H]([C@@H](C)c3nnc(-c4ccncc4)o3)[C@@H]1[C@H]1CC[C@@H]3[C@@]4(C)CC[C@H](OC(C)=O)C(C)(C)[C@@H]4CC[C@@]3(C)[C@]1(C)CC2 | 58.6% (inactive)
COc1ccc(/C(C)=C(/c2ccc(OCCCN(C)C)cc2)c2ccc(OC(=O)c3ccccc3)cc2)cc1 | 67.1% (inactive)
COc1ccc2nc(Cl)c(/C=C3\CC(c4ccccc4)=NN(c4ccccc4)C3=O)cc2c1 | 67.8% (inactive)
CC(C)(C)c1cc(Cl)c(O)c(CNCCO)c1 | 101% (inactive)
CCS/C(Nc1ccccc1)=C(\C#N)C(=O)Nc1ccc(OC)cc1 | 10.1% (inactive)
COc1ccc(/C=C/c2c(C(=O)/C=C/c3ccccc3)c(C)nc3ccccc23)cc1 | -48.1% (active)
C#COc1cccc(Nc2ncnc3cc(NC(=O)[C@@H](C)Cl)ccc23)c1 | 6.36% [6.25 µM] (active)
COc1ccc(Cn2cc3c(c2-c2ccccc2)CCc2cnoc2-3)cc1 | 2.53% (active)
Cc1cc2c(cc1C)N(C(=O)CCl)CC(=O)N2 | 88.7% (inactive)
Oc1c(CN2CCC(N3CCCCC3)CC2)cc(Cc2cc(CN3CCC(N4CCCCC4)CC3)c(O)c3ncccc23)c2cccnc12 | 5.8% (active)
OCCNCCNC(Cc1ccc(Cl)cc1)c1ccccc1 (stereo not drawn) | 107% (inactive)
COc1cccc(-c2cc(-c3cccc(Cl)c3)c(C#N)c(=O)[nH]2)c1 | 78.5% (inactive)
CN(C)CCCNC(=O)c1cncnc1Nc1ccc(OCc2cccc(F)c2)c(Cl)c1 | -75.1% (active)
